Rows were chosen to be rich in hits. Some 6.7% of all compounds tested hit in one or more screens of this group.
C diff HTS = blocks growth of Clostridium difficile; Clostridium difficile clinical isolate growth, OD600, 24 h; stronger effect = lower value; growth activity, negative = inhibition, % at 16 µg/mL (by protocol); 0.25% of 86,000 active; AID 1259249;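 active = mean growth activity at or below -80% and every replicate also at or below -80%; inconclusive = mean at or below -80% but some replicate above -80%; inactive = mean growth activity above -80%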
Pf Dd2 growth = P. falciparum Dd2 growth inhibition; SYBR Green, 72 h; stronger effect = lower value; activity change, % at 10 µM; 2.3% of 94,000 active; in the data active = activity change below about -80%; inconclusive = no clear call, values can overlap the other calls
T cruzi growth-1 = T. cruzi proliferation inhibition. T. cruzi beta-gal in NIH3T3, GalScreen luminescence, 90 h. inhibition, % at 8.34 µM. 5.9% of 77,000 active;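 active = mean inhibition above about 93%, with at least 55% of replicates each passing it, limit read from the data, passing the limit was not always enough; inconclusive = only one of those two conditions holds; inactive = neither condition holds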
T cruzi growth-2 = inhibitors of T. cruzi proliferation; shares compounds with T cruzi growth-1; T. cruzi beta-gal in NIH3T3, GalScreen luminescence, 90 h; inhibition, % at 8.35 µM; 72% of 5,600 active; AID 651739;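 active = mean replicate inhibition above about 95% and at least 55% of replicates individually reaching it, limit read from the data; inconclusive = only one of the two criteria is met; inactive = neither criterion is met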
T cruzi growth-3 = blocks T. cruzi growth in NIH3T3 host cells | 21% of 5,600 active | inhibition, % at 2.09 µM | T. cruzi beta-gal in NIH3T3, GalScreen luminescence, 90 h | shares compounds with T cruzi growth-1 | AID 651740;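 active = mean inhibition above about 95%, with at least 55% of replicates also reaching it, limit read from the data; inconclusive = meets just one of the two conditions; inactive = meets neither condition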
3T3 cytotox = kills mouse NIH/3T3 fibroblasts. shares compounds with T cruzi growth-1. NIH/3T3 viability, CellTiter-Glo ATP luminescence, 90 h. cytotoxicity (signal decrease), % at 8.35 µM. 14% of 5,600 active. AID 651742;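 active = mean signal decrease across replicates above about 35% based on untreated-well scatter, with enough replicates individually passing, limit read from the data; inconclusive = no rule stated though some were filed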
3T3 cytotox 2 = kills mouse NIH/3T3 fibroblasts; shares compounds with T cruzi growth-1; AID 651744; NIH/3T3 viability, CellTiter-Glo ATP luminescence, 90 h; inhibition, % at 24.9 µM; 56% of 5,600 active;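 active = mean loss of cell viability signal at or above a set limit, and enough replicates individually reaching it; inconclusive = meets only the mean limit or only the replicate share; inactive = meets neither condition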
Numbers stand for hits; ! = not active in a repeat.

What do the screens show for `C[C@H]1CN([C@@H](C)CO)C(=O)c2cccc(NS(=O)(=O)c3cn(C)cn3)c2O[C@H]1CN(C)Cc1ccc(C(=O)O)cc1`?
C diff HTS: inactive; Pf Dd2 growth: inactive; T cruzi growth-1: inactive

What do the screens show for `Cc1noc(C)c1S(=O)(=O)Nc1cccc2c1O[C@@H](CN(C)Cc1ccc(C(=O)Nc3ccccc3N)cc1)[C@@H](C)CN([C@H](C)CO)C2=O`?
C diff HTS: inactive; Pf Dd2 growth: inactive

Results for CO[C@@H](CN(C)C(=O)c1cnccn1)[C@@H](C)CN([C@H](C)CO)S(=O)(=O)c1ccc(C)cc1 ?
Pf Dd2 growth: inactive; T cruzi growth-1: inactive

What do the screens show for `CN(C)CC(=O)Nc1ccc2c(c1)[C@@H]1C[C@@H](CC(=O)N(C)C)O[C@H](CO)[C@@H]1O2`?
C diff HTS: inactive; Pf Dd2 growth: inactive; T cruzi growth-1: inactive

What do the screens show for `N#C[C@H]1[C@@H](c2ccccc2C2=CCCCC2)[C@@H](CO)N1C(=O)Nc1ccccc1F`?
C diff HTS: inactive; Pf Dd2 growth: inactive

What do the screens show for `CN1c2ccc(C3=CCCCC3)cc2[C@H]2[C@H](CCN2C(=O)C2CCCCC2)[C@H]1CO`?
C diff HTS: inactive; Pf Dd2 growth: inactive

What do the screens show for `COc1ccc(NC(=O)Nc2cccc3c2O[C@@H](CN(C)Cc2ccc(Cl)c(Cl)c2)[C@H](C)CN([C@H](C)CO)C3=O)cc1`?
C diff HTS: inactive; Pf Dd2 growth: inactive; T cruzi growth-1: 109; T cruzi growth-2: 106; T cruzi growth-3: 107; 3T3 cytotox: inactive; 3T3 cytotox 2: 56

Results for CC(C)NC(=O)N(C)C[C@H]1OCCCC[C@H](C)Oc2ccc(NC(=O)c3ccncc3)cc2C(=O)N([C@H](C)CO)C[C@@H]1C ?
C diff HTS: inactive; T cruzi growth-1: inactive

What do the screens show for `COc1cccc(C(=O)Nc2ccc3c(c2)OC[C@@H](C)N(C(C)=O)C[C@H](C)[C@H](OC)CN(C)C3=O)c1`?
Pf Dd2 growth: inactive; T cruzi growth-1: inactive

What do the screens show for `COc1ccc2c3c(n(C)c2c1)[C@H](CO)N(C(=O)C1CCCCC1)CC31CCN(C(=O)Nc2cccc(F)c2)CC1`?
C diff HTS: inactive; Pf Dd2 growth: inactive

How did CCCNC(=O)N(C)C[C@H]1Oc2cc(-c3ccncc3)ccc2S(=O)(=O)N([C@@H](C)CO)C[C@@H]1C do in these assays?
C diff HTS: inactive; Pf Dd2 growth: inactive; T cruzi growth-1: 96.7; T cruzi growth-2: inconclusive; T cruzi growth-3: inactive; 3T3 cytotox: inactive; 3T3 cytotox 2: inconclusive

How did C[C@H](CO)N1C[C@H](C)[C@H](CN(C)Cc2ccc(C(F)(F)F)cc2)Oc2c(NC(=O)Nc3ccc(C(F)(F)F)cc3)cccc2C1=O do in these assays?
C diff HTS: inactive; Pf Dd2 growth: inactive; T cruzi growth-1: 101; T cruzi growth-2: inconclusive; T cruzi growth-3: inactive; 3T3 cytotox: inactive; 3T3 cytotox 2: 75

What do the screens show for `CN1CCN(C(=O)C[C@H]2CC[C@@H]3[C@H](COC[C@@H](O)CN3Cc3ccc(Oc4ccccc4)cc3)O2)CC1`?
Pf Dd2 growth: inactive; T cruzi growth-1: inactive

Results for O=C(C[C@H]1C[C@@H]2c3cc(NC(=O)c4cccnc4)ccc3O[C@@H]2[C@@H](CO)O1)NCc1ccccn1 ?
C diff HTS: inactive; Pf Dd2 growth: inactive

Results for Cc1noc(C)c1S(=O)(=O)N(C)C[C@H]1Oc2ccc(NC(=O)NC3CCCCC3)cc2CC(=O)N([C@@H](C)CO)C[C@@H]1C ?
C diff HTS: inactive; Pf Dd2 growth: inactive; T cruzi growth-1: inactive

How did COc1cccc(S(=O)(=O)N(C)C[C@H]2Oc3ncc(C#CCC(C)C)cc3C(=O)N([C@@H](C)CO)C[C@@H]2C)c1 do in these assays?
C diff HTS: inactive; Pf Dd2 growth: inactive; T cruzi growth-1: inconclusive; T cruzi growth-2: 111; T cruzi growth-3: inactive; 3T3 cytotox: inactive; 3T3 cytotox 2: 73

Results for CCCNC(=O)N1C[C@@H]2[C@H](c3ccccc31)[C@@H](CO)N2Cc1ccccc1F ?
C diff HTS: inactive; Pf Dd2 growth: inactive; T cruzi growth-1: inactive

What do the screens show for `C[C@@H]1CN([C@H](C)CO)C(=O)c2cccc(NS(=O)(=O)c3cn(C)cn3)c2O[C@H]1CN(C)CC1CCCCC1`?
C diff HTS: inactive; Pf Dd2 growth: inactive; T cruzi growth-1: 102; T cruzi growth-2: inactive; T cruzi growth-3: inactive; 3T3 cytotox: inactive; 3T3 cytotox 2: inactive

What do the screens show for `C[C@H](CO)N1C[C@H](C)[C@@H](CN(C)C(=O)c2ccccc2F)Oc2ncc(C#Cc3ccccc3)cc2C1=O`?
C diff HTS: inactive; Pf Dd2 growth: inactive; T cruzi growth-1: inactive

How did O=S(=O)(c1ccccc1)N1CCCCN2[C@H](C1)[C@H](c1ccc(C#Cc3ccccc3)cc1)[C@@H]2CO do in these assays?
C diff HTS: inactive; Pf Dd2 growth: inactive; T cruzi growth-1: inconclusive; T cruzi growth-2: 101; T cruzi growth-3: inactive; 3T3 cytotox: inconclusive; 3T3 cytotox 2: 105

Results for O=C(C1CCCCC1)N1C[C@@H]2[C@H](c3ccccc31)[C@H](CO)N2C(=O)c1ccccc1F ?
C diff HTS: inactive; Pf Dd2 growth: inactive; T cruzi growth-1: inactive

What do the screens show for `C[C@H](CO)N1C[C@H](C)[C@H](CN(C)S(=O)(=O)c2ccccc2F)Oc2cc(C#Cc3ccccc3)ccc2S1(=O)=O`?
C diff HTS: inactive; Pf Dd2 growth: inactive; T cruzi growth-1: 125; T cruzi growth-2: 110; T cruzi growth-3: inactive; 3T3 cytotox: inactive; 3T3 cytotox 2: inactive

Results for CO[C@@H](CN(C)S(=O)(=O)c1cccc(Cl)c1)[C@@H](C)CN([C@@H](C)CO)S(=O)(=O)c1ccc(Cl)cc1 ?
Pf Dd2 growth: inactive; T cruzi growth-1: 104; T cruzi growth-2: 98; T cruzi growth-3: inactive; 3T3 cytotox: inconclusive; 3T3 cytotox 2: 67

Results for C[C@H]1CN([C@@H](C)CO)C(=O)c2cc(C3=CCCC3)cnc2O[C@H]1CN(C)S(=O)(=O)c1cn(C)cn1 ?
C diff HTS: inactive; Pf Dd2 growth: inactive; T cruzi growth-1: inactive

Results for C[C@H]1CCCCO[C@@H](CN(C)C(=O)Nc2ccc3c(c2)OCO3)[C@@H](C)CN([C@@H](C)CO)C(=O)c2cc(NC(=O)NC3CCCCC3)ccc2O1 ?
C diff HTS: inactive; Pf Dd2 growth: inactive; T cruzi growth-1: 117.7; T cruzi growth-2: 112.7; T cruzi growth-3: inactive; 3T3 cytotox: inactive; 3T3 cytotox 2: inactive

Results for COc1ccc(-c2cnc3c(c2)C(=O)N([C@H](C)CO)C[C@H](C)[C@@H](CN(C)C(=O)Cc2ccncc2)O3)cc1 ?
C diff HTS: inactive; Pf Dd2 growth: inactive; T cruzi growth-1: 111.9; T cruzi growth-2: inactive; T cruzi growth-3: inactive; 3T3 cytotox: inactive; 3T3 cytotox 2: inactive
